# The supplement of paper PMC8387472
# Experiments:
# Assay in all cases: fraction of edited reads among all mapped reads; higher = more Cas9 editing
# Conditions in all cases: mESC; 2uM; 72 h treatment, harvest day 5
# [1] = compound: CC(C)(C#N)c1ccc(N2C(=O)OCc3cnc4ccc(-c5cnc6ccccc6c5)cc4c32)cc1
# [2] = compound: CCN1CCN(CC(=O)Nc2ccc(-c3cccc4c(=O)cc(N5CCOCC5)oc34)c3sc4ccccc4c23)CC1
# [3] = compound: CCc1c2c(nc3ccc(OC(=O)N4CCC(N5CCCCC5)CC4)cc13)-c1cc3c(c(=O)n1C2)COC(=O)[C@]3(O)CC [Irinotecan HCl Trihydrate]
# [4] = compound: CCn1c(=O)c(-c2ccc(Cl)cc2Cl)cc2cnc(Nc3ccc(N4CCNCC4)c(F)c3)nc21
# [5] = compound: CNc1ccc([N+](=O)[O-])c(Nc2ccc3[nH]ncc3c2)n1
# Rifapentine = compound: CO[C@H]1/C=C/O[C@@]2(C)Oc3c(C)c(O)c4c(O)c(c(/C=N/N5CCN(C6CCCC6)CC5)c(O)c4c3C2=O)NC(=O)/C(C)=C\C=C\[C@H](C)[C@H](O)[C@@H](C)[C@@H](O)[C@@H](C)[C@H](OC(C)=O)[C@@H]1C [Rifapentine]
# [6] = compound: COc1ccccc1-c1cc(Nc2cccc(CS(N)(=O)=O)c2)ncn1
# [7] = compound: C[C@@H]1CN(CC(=O)Nc2ccc3c(c2)Cc2cccc(-c4cc(=O)cc(N5CCOCC5)o4)c2S3)C[C@H](C)O1
# [8] = compound: CC(=O)O/N=C1\C(=O)N(Cc2cc(Cl)ccc2Cl)c2ccc(Cl)cc21
# [9] = compound: CCCCOc1c(C(=O)c2c(F)cc(C)cc2F)c[nH]c2nncc1-2
Target,fraction of edited reads among all mapped reads [1],fraction of edited reads among all mapped reads [2],fraction of edited reads among all mapped reads [3],fraction of edited reads among all mapped reads [4],fraction of edited reads among all mapped reads [5],fraction of edited reads among all mapped reads (Rifapentine),fraction of edited reads among all mapped reads [6],fraction of edited reads among all mapped reads [7],fraction of edited reads among all mapped reads [8],fraction of edited reads among all mapped reads [9]
"35.0 (DMSO control at this site: 1-bp insertion 0.01, MH deletion 0.72, edited 0.098) CCACTTTTAGAGAGGGTGAAAATCATCAGTTATCATCAGGGCAACAAATTGCTTTCTCCTA",0.143,0.0527,0.166,0.111,0.148,0.208,0.151,0.0395,,
"33.0 (DMSO control at this site: 1-bp insertion 0.008, MH deletion 0.771, edited 0.112) CATTAAGAGCAGCTGCCGGCCCCCAAGTGGACAGAGCTGGCCCTGCTGATTCAACAGTGCA",0.111,0.0458,0.162,0.115,0.126,0.211,0.163,0.0718,0.133,0.123
"20.0 (DMSO control at this site: 1-bp insertion 0.349, MH deletion 0.138, edited 0.084) TACAGGTGTAGACTGGTTACGTGGCTGCGGAATTGACTGGTTACGTGGCTGCGGAATTTTG",0.0867,0.0384,0.115,0.0929,0.1,0.133,0.147,0.103,0.0924,0.0976
46.0 TTAAGAGCAATGTTCACGCAACTTGAAATTATATCTGTGGTCTTCAAATTGTCTTTTGTCA,0.109,,,,0.099,0.157,,,,0.106
"7.0 (DMSO control at this site: 1-bp insertion 0.128, MH deletion 0.374, edited 0.098) TACTCAACCGAGACCTACGCGAACCGAAATCGTATGCCGGTGCGCAAGCAGGGCTGGCGTC",0.115,0.0615,0.161,0.0955,0.135,0.19,0.126,0.0557,0.117,0.118
27.0 CCAGAATTAGAACATATCATCTGGACCCTTTTCCATCTGGACCCTTTTCCAGCACACCCTG,0.055,,0.0605,,0.0612,0.0829,0.0745,,0.0506,0.0501
"45.0 (DMSO control at this site: 1-bp insertion 0.017, MH deletion 0.666, edited 0.101) TTACACAGCATGAACTGCTAGGTGATGATGTCAGATTCGGTTTTACTAACTTCTCCAAAAA",0.112,0.0494,0.153,0.113,0.133,0.203,0.144,0.0499,0.115,0.119
"31.0 (DMSO control at this site: 1-bp insertion 0.315, MH deletion 0.329, edited 0.026) ACCTCCACAGGCTGGGTGGCCCGGAGGCTGGGCGGCCCGGAGGCTGGGCTGGGCGAGTATC",0.0243,0.0119,0.0428,0.0286,0.0363,0.0504,0.0355,,0.0285,0.0286
21.0 CGATTGAGAGTCAAACGGGCCAGAAAACTCCGGGAACGGGCCAGAAAACTCCGGGGCATGG,0.106,0.0441,0.152,,0.141,0.199,0.144,0.046,0.124,0.132
23.0 AGAACAAAGCGCTCATATAACGATATGGGGGGTTATGGGGGGTTGAATTGCTTCAGCACGA,,,,,0.981,,,,,
"40.0 (DMSO control at this site: 1-bp insertion 0.072, MH deletion 0.192, edited 0.189) GCGAATCAACTGTTCAACAACAGCAGCAGCCACCTGGAGGACTACAGTGGCCTGTCCGTGT",0.198,0.0829,0.259,0.184,0.242,0.327,0.271,0.219,0.203,0.224
"16.0 (DMSO control at this site: 1-bp insertion 0.172, MH deletion 0.29, edited 0.05) CGGACTGCACACATGGGTAGGATCGTGCACGCGAGGTAGGATCGTGCACGCGAAGTTATTC",0.0603,0.0319,0.079,0.0596,0.0609,0.0951,0.076,0.0437,0.0491,0.0612
"29.0 (DMSO control at this site: 1-bp insertion 0.084, MH deletion 0.745, edited 0.133) TTGATGAACTTCCTCTTCTTCTCATGTCTCCGGTCTCCGGTAGGCCACGTGCATGGCCACT",0.157,0.073,0.196,0.142,0.167,0.256,0.172,0.0736,0.166,0.153
"44.0 (DMSO control at this site: 1-bp insertion 0.181, MH deletion 0.512, edited 0.123) ACACATACCTTCTTCGAGGCAGCCAGCATGATGAGACAGGTCTCCCACAAACACATCGTGT",0.14,0.0618,0.202,0.138,0.17,0.251,0.195,0.111,0.149,0.157
"32.0 (DMSO control at this site: 1-bp insertion 0.03, MH deletion 0.85, edited 0.898) AGAAGTCCAGGATCAGGGGGACTGGGGTCGGGAGGGTGGGGCAGGAAGGAAGCCAGAATCA",0.917,0.793,0.944,0.929,0.921,0.946,0.934,0.841,0.893,0.893
"4.0 (DMSO control at this site: 1-bp insertion 0.146, MH deletion 0.523, edited 0.125) ACGCCTTAGTGCACGAGTGACGGGATAATGTGGTCTCAGGTAATTGATAGGCTTCCAACTT",0.149,0.0719,0.194,0.136,0.182,0.243,0.188,0.0881,0.157,0.155
"25.0 (DMSO control at this site: 1-bp insertion 0.017, MH deletion 0.774, edited 0.143) GGGCCTGAATGGTGTGGACATCTACTCGCTGGTGAGCTGGTGACTGAAAACATTCAGTGGC",0.183,0.0836,0.211,0.167,0.199,0.306,0.205,0.0682,0.18,0.184
"0.0 (DMSO control at this site: 1-bp insertion 0.463, MH deletion 0.339, edited 0.14) AGGATTACCGAGACCTACGCGAACCGAAATCGCTGTCCGGTGCGCAAGCAGGGCTGGCGTC",0.154,0.0626,0.218,0.155,0.203,0.274,0.213,0.15,0.147,0.172
"39.0 (DMSO control at this site: 1-bp insertion 0.328, MH deletion 0.371, edited 0.204) CTGCACAGTCACTTAGGATAGGAGAAGATGATGTATAGGGTTTAGTGGGAGATGTTGCAAG",0.182,0.0792,0.252,0.192,0.223,0.335,0.248,0.191,0.191,0.214
